# Shown are actives, neighbours in structure and some others; about 3.9% of the full set was active somewhere.
# HT1080 IDH1KD tx – HT-1080 IDH1 knockdown cell toxicity (counter line). HT-1080 IDH1 knockdown viability, ATP luminescence, 48 h. Potency, µM (doses to about 46.1 µM), without a hit: top-dose activity, negative = toxicity, actives largely listed as cytotoxic. actives 2% (n = 360,000);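 also: 0% = DMSO wells and -100% = cell-free medium wells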
#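 % activity derives from luminescence (CellTiter-Glo), normalised to DMSO and no-cell wells. HT-1080-IDH1KD cells, 750/well, had 48 h compound exposure at 37 °C.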
# HT1080NT lethal – kills 2HG-producing HT-1080-NT fibrosarcoma cells; Potency, µM (titrated, usually from 46.1 µM), for the others: at the highest dose activity, negative = less viability, hits mostly cytotoxic; AID 686970; actives 1.6% (n = 360,000); HT-1080-NT fibrosarcoma viability, CellTiter-Glo ATP luminescence, 48 h;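 also: NT is the 2HG producing partner of a matched IDH1 knockdown line; 0% = DMSO-treated cells and -100% = media-only wells without cells; nearly all actives have a fitted effect of over 55% in size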
#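 Viability of the 2HG-overproducing fibrosarcoma line after 48 hours of compound exposure at 37 degrees C was determined by luminescence with CellTiter-Glo, and concentration-effect curves were then fitted and categorized.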
# HepG2 tox-1 – counter-screen for TGF-b inhibitors: cytotoxicity in HepG2 cells; Potency, µM (highest dose often 46.1 µM), without a hit: at the top dose activity change, negative = cytotoxicity, most hits filed as cytotoxic; AID 588856; HepG2 CAGA-GFP viability, ATP luminescence, 18 h; actives 0.76% (n = 410,000)
#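 HepG2 CAGA-GFP cells (1000/well, DMEM with 1% FBS) received compound, then TGF-beta at 500 pg/mL final, and were incubated 18 hours at 37 degrees C. Viability was read by CellTiter-Glo luminescence. Media-only wells were set as complete cell-killing and DMSO as no toxicity.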
# TGFb inhibitor – inhibitors of TGF-b signaling; actives 1.2% (n = 410,000); HepG2 CAGA-GFP TGF-b/SMAD3 reporter, GFP fluorescence, 18 h; TGF-beta stimulated, 500 pg/mL final; Potency, µM (titrated, usually from 46.1 µM), inactives show at the highest dose activity, negative = inhibition, usual class: inhibitors; also: % is scaled to controls: 0 for no effect and ±100 for the full control effect; nearly all actives have a fitted effect of over 65% in size
#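 HEPG2 CAGA-GFP, 1000 cells/well; 2 h settle, 37 C; cpd via pin tool; TGF-b 500 pg/mL final; 18 h, 37 C; GFP imaging ex488/em500-530; %Activity normalised to -TGF-b and +DMSO controls; CRC fit, curve class.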
# ATXN viability – cell viability loss in ATXN counter-screen. Potency, µM (titrated, usually from 56.7 µM), actives largely listed as cytotoxic. actives 0.49% (n = 400,000). S2 cells (HEK-293 line with an ATXN2-luciferase reporter) viability, CellTiter-Fluor protease fluorescence, 24 h; also: nearly all actives have a fitted effect of over 40% in size
# ATXN2 expr inh – ATXN2 expression inhibition | HEK-293 ATXN2-luciferase reporter, luminescence, 24 h | Potency, µM (highest dose often 57 µM), inactives show top-dose activity change, negative = inhibition, actives largely listed as inhibitors | actives 0.72% (n = 360,000) | AID 1745845; also: % is scaled to controls: 0 for no effect and ±100 for the full control effect; nearly all actives have a fitted effect of over 55% in size
#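 ATXN2-luciferase reporter cells (luciferase flanked by upstream and downstream ATXN2 gene portions) were treated 24 h at 37 °C with compounds at up to 57 uM. SteadyGlo luminescence gave expression; GF-AFC fluorescence gave viability.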
# TGFb confirm – confirmation of TGF-b signaling inhibitors in HepG2 reporter cells; shares compounds with TGFb inhibitor; actives 63% (n = 1,600); HepG2 CAGA-GFP TGF-b reporter, GFP fluorescence, 18 h; cells stimulated with TGF-beta, 500 pg/mL; Potency, µM (highest dose often 46.1 µM), without a hit: top-dose activity, negative = inhibition, usual class: inhibitors; AID 720534; also: % is scaled to controls: 0 for no effect and ±100 for the full control effect; nearly all actives have a fitted effect of over 65% in size
# HepG2 tox-2 – HepG2 cytotoxicity, TGF-b inhibitor counterscreen; shares compounds with TGFb inhibitor; HepG2 CAGA-GFP viability, ATP luminescence, 18 h; cells stimulated with TGF-beta, 500 pg/mL; Potency, µM (top dose mostly 46.1 µM), inactives show at the top dose activity, negative = cytotoxicity, most hits filed as inhibitors; actives 27% (n = 1,600); AID 720535; also: % is scaled to controls: 0 for no effect and ±100 for the full control effect; nearly all actives have a fitted effect of over 70% in size
# TGFb CCL64 inh – orthogonal confirmation of TGF-b inhibitors in CCL64 cells | shares compounds with TGFb inhibitor | Potency, µM (doses to about 46.1 µM), for inactives: at the highest dose activity, negative = inhibition, usual class: inhibitors | CCL64 CAGA-GFP reporter, TGF-b stimulated, GFP fluorescence, 18 h | AID 720536 | actives 41% (n = 1,600); also: nearly all actives have a fitted effect of over 65% in size
# COP TGFb inh – TGF-b inhibition validated with COP promoter. AID 720537. actives 3% (n = 1,600). HepG2 COP-GFP TGF-b reporter, GFP fluorescence, 18 h; cells stimulated by added recombinant TGF-beta. Potency, µM (top dose mostly 46.1 µM), for the others: at the top dose activity, negative = inhibition, usual class: inhibitors. shares compounds with TGFb inhibitor; also: nearly all actives have a fitted effect of over 70% in size
# * marks the source's active call; other numbers are inactive results; i = inactive; ? = inconclusive; . = no result shown; ! = not active in a repeat; [ ] = dose if it differs, or a comment. Calls follow the shape of the dose curve; as a rule, active = well fitted curve in the direction sought with a large enough effect; inconclusive = small, poorly fitted or top-dose-only effect, or another doubt; inactive = no such curve, though single readings can be large; an effect the other way counts as inactive or inconclusive. Potency is read from the fitted curve at half-maximal effect.
SMILES,HT1080 IDH1KD tx,HT1080NT lethal,HepG2 tox-1,TGFb inhibitor,ATXN viability,ATXN2 expr inh,TGFb confirm,HepG2 tox-2,TGFb CCL64 inh,COP TGFb inh
Cc1ccc2nc(-c3ccc(NC(=O)CSc4nccc(=O)[nH]4)cc3)sc2c1,-20.3%,-6.7%,0.5%,6.4%,i,10.8%[11.3 µM],.,.,.,.
O=S(=O)(CC(CN1CCCCC1)N1CCCCC1)c1ccc2ccccc2c1 (stereo unspecified),?,?,11.2µM*,3.16µM*,i,-20.2%,13µM*,13µM*,?,?
Cc1ccc(CSc2ncnc3ccccc23)cc1,-1.4%,-5.8%,-15.0%,-4.5%,i,10.1%,.,.,.,.
Oc1ccc(-c2nc(-c3ccccc3)c(-c3ccc(Br)cc3)[nH]2)cc1,.,.,-110.9%,?,?,?,.,.,.,.
c1ccc(-c2cc3nc(NCC4CC4)nc(NCC4CCCCC4)c3s2)cc1,4.61µM*,3.26µM*,17.8µM*,10µM*,14.1µM*,?,23.1µM*,7.31µM*,5.17µM*,-35.5%
CC(O)(COc1ccccc1)c1ccc2c(c1)CN(Cc1ccc3nsnc3c1)CCO2 (stereo unspecified),.,.,.,.,i,.,.,.,.,.
CC(C)=CCC/C(C)=C/CC/C(C)=C/CC/C=C(\C)CC/C=C(\C)CCC=C(C)C,.,.,.,.,i,.,.,.,.,.
Cc1ccc(CNC(=O)C(CC(C)C)N2Cc3ccccc3C2=O)cc1 (stereo unspecified),.,.,-15.1%,0.5%,.,.,.,.,.,.
N#CC(c1cccc(Cl)c1)c1ccc2c(C(F)(F)F)cc(C(F)(F)F)nc2n1 (stereo unspecified),?,9.2µM*,-48.7%,1.26µM*,5.62µM*,2.51µM*,0.366µM*,1.3µM*,1.16µM*,15.5%
COC(=O)c1c(SC)nc2ccccc2c1OCc1ccccc1C,.,.,-31.8%,-18.8%,i,3.6%,.,.,.,.
CC(=O)Oc1ccc(-c2ccc(C(=O)Nc3cccc(S(=O)(=O)N4CCOCC4)c3)cc2)cc1,10.3µM*,?,-14.2%,11.2µM*,i,-35.1%,20.6µM*,?,?,17.5%
COc1ccccc1CCC(=O)N(C)CC(=O)Nc1ccc(Cl)c(C(F)(F)F)c1,-10.0%,-5.2%,-9.0%,11.2µM*,i,-8.4%,?,-20.3%,?,-0.5%
Cc1cc(C)nc(/N=C(\N)Nc2ccc(SC(F)F)cc2)n1,-14.4%,5.3%,-38.3%,8.91µM*,i,.,-25.2%,?,?,27.5%
CCOC(=O)C1=C(CC)Nc2ccccc2N=C1NC(=O)Nc1ccc(Cl)c(Cl)c1,?,?,-36.0%,7.08µM*,?,?,18.4µM*,?,6.51µM*,81.0%
COc1ccc(C(CCNCc2ccc(F)cc2)c2ccc(F)cc2)cc1 (stereo unspecified),23.1µM*,?,7.94µM*,2.82µM*,?,?,?,16.4µM*,?,?
COc1ccccc1NC(=O)CN1CCN(c2ccc(F)cc2)CC1,4.2%,0.0%,-5.3%,-19.9%,i,-17.6%,.,.,.,.
O=C(c1ccc(CSc2nc3ccncc3[nH]2)cc1)N1CCN(c2cccc(Cl)c2)CC1,-29.5%,-13.8%,-44.6%,7.94µM*,?,?,16.4µM*,?,?,11.9%
O=C(Nc1ccc(Cl)cc1)Nc1csc([N+](=O)[O-])c1,10.3µM*,13µM*,-25.6%,3.98µM*,i,?,6.51µM*,6.51µM*,5.17µM*,75.9%
Cc1nn(-c2ccccc2)c2c1C(c1ccc(O)c(O)c1)N1C(=N2)C(Nc2ccccc2)=Nc2ccccc21 (stereo unspecified),0.7%,3.0%,3.4%,?,?,4.7%,.,.,.,.
Cc1c(C(=O)N2CCCC(C)C2)sc2ncnc(NCCN3CCCCC3)c12 (stereo unspecified),.,.,.,.,i,.,.,.,.,.
Cc1ccc(OCCCC(=O)Nc2ccc(Cl)c(S(=O)(=O)N3CCOCC3)c2)cc1,-20.8%,-19.6%,-26.7%,8.91µM*,i,-35.2%,?,?,3.0%,1.1%
COC(=O)c1ccc2nc(NC(=O)CCS(=O)(=O)c3ccccc3)sc2c1,-2.1%,-7.2%,2.2%,?,i,16.3%,.,.,.,.
CCOc1ccc(CCN2C(=S)N([C@@H](CC(C)C)CN3CCCC3CN3C(=S)NC[C@@H]3Cc3ccc(O)cc3)C[C@@H]2Cc2ccccc2)cc1 (stereo partly specified),-0.1%,-1.0%,-7.8%,?,i,-19.8%,?,-16.3%,?,-2.9%
COc1cccc(CN2CCC(n3cc(C(=O)N4CCCCC4)nn3)CC2)c1OC,.,.,.,.,i,.,.,.,.,.
CCNC(=O)[C@@H]1CCCN1C(=O)[C@H](CCCN=C(N)N)NC(=O)[C@H](CC(C)C)NC(=O)CNC(=O)[C@H](Cc1ccc(O)cc1)NC(=O)[C@H](CO)NC(=O)[C@H](Cc1c[nH]c2ccccc12)NC(=O)[C@H](Cc1cnc[nH]1)NC(=O)[C@@H]1CCC(=O)N1,.,.,.,.,i,11.2%,.,.,.,.
Cc1ccnc(NC(=O)CCCOc2cc(=O)n(C)c3ccccc23)c1,?,?,-0.6%,2.24µM*,i,1.26µM*!,5.8µM*,4.11µM*,25.9µM*,21.7%
O=C(Nc1ccc([N+](=O)[O-])cc1)Nc1ccon1,0.731µM*,1.16µM*,-27.5%,10µM*,i,-12.1%,?,-21.1%,?,-16.7%
CN1/C(=C/c2cccc[n+]2C)Sc2ccccc21,?,?,-37.3%,?,i,?,.,.,.,.

# High-throughput results: PubChem, National Center for Advancing Translational Sciences (NCATS)
